Results: PubChem BioAssay (Tox21)
Results filed as inconclusive are left out. Where a call stands in place of a potency, no number is given. The source made the active and inactive calls. The call rests on the fitted dose curve; in most records, active means well fitted inhibition curve with a large enough effect in the repeat runs; inconclusive means weak or mixed curves; inactive means flat fitted curve, though single readings scatter.

target: Voltage-gated inwardly rectifying potassium channel KCNH2 (Homo sapiens) (UniProt Q12809); experiment: Human Ether-a-go-go-Related Gene (hERG) channel small molecule antagonists: fluorescence cell-based qHTS assay (AID 1671200); conditions: hERG-U2OS cells, FluxOR thallium flux fluorescence; series mostly up to 76.8 µM; further: nearly all actives have a fitted effect of over 50% in size
From the text: National Center for Advancing Translational Sciences [NCATS]
U.S. Environmental Protection Agency [EPA]
National Institutes of Environmental Health Sciences [NIEHS]
National Toxicology Program [NTP]
U.S. Food and Drug Administration [FDA]
Mutations in the hERG channel cause Long QT (LQT) syndrome. LQT syndrome is a cardiac disorder which can cause ventricle arrhythmia and sudden death. Additionally, compounds which block the hERG channel can cause acquired LQT syndrome. Several FDA approved drugs have been removed from the market due to their hERG blocking activity. A cell-based hERG channel inhibition assay can be used to screen chemical compounds that inhibit hERG channel. This assay measures hERG channel activity using thallium ions as surrogate ions to measure potassium into the cells.
Tox21 Assay Protocol Summary:
hERG-U2OS cells were resuspended in culture medium and dispensed into 1536-well, black wall/clear-bottom plates at 1000cells/well/3uL using a Multidrop Combi dispenser (Thermo Fisher, Waltham, MA). After plates were incubated at 37 C overnight, 3 uL of Loading Buffer provided by FluxOR II Potassium Ion Channel Assay kit (Thermo, Carlsbad, CA) was added to each well. The assay plates were then incubated at room temperature in the dark for 1h. […] After the assay plates were incubated at room temperature for 10 min, 1 uL of Stimulus Buffer provided by FluxOR II Potassium Ion Channel Assay kit was added into each well and fluorescence intensity (480nm excitation/540nm emission) was continuously measured for 2 min at 1 second intervals using a Functional Drug Screening System (FDSS) 7000EX kinetic plate reader (Hamamatsu, Japan).
Potency means the concentration at half of the fitted maximal effect.

Sequence of Voltage-gated inwardly rectifying potassium channel KCNH2 (Homo sapiens) (Q12809 whole entry, looked up): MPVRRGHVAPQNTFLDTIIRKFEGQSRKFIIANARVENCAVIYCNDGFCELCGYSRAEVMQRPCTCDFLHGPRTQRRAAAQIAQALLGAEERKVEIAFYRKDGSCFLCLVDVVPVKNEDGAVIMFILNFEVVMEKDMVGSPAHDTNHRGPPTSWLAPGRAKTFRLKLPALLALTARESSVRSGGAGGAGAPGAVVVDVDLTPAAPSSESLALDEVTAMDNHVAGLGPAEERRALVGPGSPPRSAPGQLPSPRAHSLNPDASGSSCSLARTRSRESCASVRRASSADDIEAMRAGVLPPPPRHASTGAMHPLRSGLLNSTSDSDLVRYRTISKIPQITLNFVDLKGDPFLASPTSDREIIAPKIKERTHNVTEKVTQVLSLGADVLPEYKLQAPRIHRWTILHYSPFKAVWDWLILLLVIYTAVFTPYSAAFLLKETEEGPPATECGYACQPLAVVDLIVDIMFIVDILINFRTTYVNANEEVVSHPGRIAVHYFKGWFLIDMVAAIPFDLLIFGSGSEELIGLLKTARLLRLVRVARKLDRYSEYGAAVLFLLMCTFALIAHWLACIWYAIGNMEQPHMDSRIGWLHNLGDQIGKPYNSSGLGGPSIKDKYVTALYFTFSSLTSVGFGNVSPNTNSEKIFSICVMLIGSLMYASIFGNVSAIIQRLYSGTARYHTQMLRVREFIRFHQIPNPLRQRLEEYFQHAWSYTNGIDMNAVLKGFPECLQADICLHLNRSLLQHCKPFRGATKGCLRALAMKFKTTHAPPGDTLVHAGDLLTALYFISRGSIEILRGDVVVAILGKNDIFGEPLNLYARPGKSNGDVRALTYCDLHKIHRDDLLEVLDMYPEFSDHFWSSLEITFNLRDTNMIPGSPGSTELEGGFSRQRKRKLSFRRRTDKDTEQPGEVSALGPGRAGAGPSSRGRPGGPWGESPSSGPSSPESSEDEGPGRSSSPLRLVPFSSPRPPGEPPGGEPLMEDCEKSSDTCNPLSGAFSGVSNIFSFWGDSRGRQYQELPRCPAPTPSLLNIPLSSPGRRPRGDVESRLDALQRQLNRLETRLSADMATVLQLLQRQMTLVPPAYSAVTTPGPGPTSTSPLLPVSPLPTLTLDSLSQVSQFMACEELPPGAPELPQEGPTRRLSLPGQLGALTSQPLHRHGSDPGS

How did the Potency turn out when CC(=O)N(O)CCCCCNC(=O)CCC(=O)N(O)CCCCCNC(=O)CCC(=O)N(O)CCCCCN was run?
Its Potency is “inactive”.

For N#Cc1c(F)cccc1F, which Potency is on record?
Its Potency is “inactive”.

With C[Si](C)O[Si](C)(C)O[Si](C)(C)O[Si](C)C as the compound, how does the Potency read?
The Potency was “inactive”.

O=C(O)Cn1c(C(=O)Nc2nc(-c3ccccc3Cl)cs2)cc2ccccc21 was tested. Which Potency did it give?
The Potency was “inactive”.

C=C(C)C(=O)OC(C)C was tested. Which Potency did it give?
The Potency was “inactive”.

With CCCCCCCCCCCCCCC1CO1 (stereo not given) as the compound, how does the Potency read?
The Potency was “inactive”.

With CCOc1cc(OCC)c(C(=O)CCC(=O)O)cc1OCC as the compound, how does the Potency read?
The Potency was “inactive”.

CCCCCCCCCC=O was tested. Which Potency did it give?
Its Potency is “inactive”.

With CCCCCC(CO)CCC (stereo not given) as the compound, how does the Potency read?
Its Potency is “inactive”.

How did the Potency turn out when CC(CN)CCCN (stereo not given) was run?
Its Potency is “inactive”.

For CC(C(=O)O)c1ccc(C(=O)c2ccccc2)s1 (stereo not given), which Potency is on record?
The Potency was “inactive”.

With Cc1nc2ccccc2n1Cc1ccc(Cl)cc1 as the compound, how does the Potency read?
The Potency was “inactive”.

For CCc1nn(C2CCCCC2)c2cc(C3(C#N)CCC(C(=O)O)CC3)ccc12 (stereo not given), which Potency is on record?
Its Potency is “inactive”.

How did the Potency turn out when C[C@H](CCC(=O)O)[C@H]1CC[C@H]2[C@@H]3[C@H](O)C[C@@H]4C[C@H](O)CC[C@]4(C)[C@H]3CC[C@]12C was run?
Its Potency is “inactive”.

For Cc1cc(C)c(S(=O)(=O)O)cc1N=Nc1cc(S(=O)(=O)O)c2ccccc2c1O, which Potency is on record?
Its Potency is “inactive”.

Which Potency does the source give for NCCCN(CCO)CCO here?
The Potency was “inactive”.

For O=C(Cl)c1ccc([N+](=O)[O-])cc1, which Potency is on record?
Its Potency is “inactive”.

With CC(=O)SCc1ccco1 as the compound, how does the Potency read?
The Potency was “inactive”.

With Cc1occc1S as the compound, how does the Potency read?
Its Potency is “inactive”.

How did the Potency turn out when CCOC(=O)CC(C)C was run?
The Potency was “inactive”.

With CCCCCCCCCCCCCCCC(=O)OC/C=C(C)/C=C/C=C(C)/C=C/C1=C(C)CCCC1(C)C as the compound, how does the Potency read?
The Potency was “inactive”.

For CCC(C)N(C)C(=O)c1cc2ccccc2c(-c2ccccc2Cl)n1 (stereo not given), which Potency is on record?
Its Potency is “inactive”.

How did the Potency turn out when O=[N+]([O-])c1cccc(Cl)c1Cl was run?
The Potency was “inactive”.

How did the Potency turn out when CC(C)(C)C(=O)OCOP(=O)(COCCn1cnc2c(N)ncnc21)OCOC(=O)C(C)(C)C was run?
Its Potency is “inactive”.

With CC(C)c1cccc(C(C)C)c1NC(=O)NS(=O)(=O)c1cc(C(C)(C)O)co1 as the compound, how does the Potency read?
The Potency was “inactive”.

CC(=O)CC(=O)c1ccccc1 was tested. Which Potency did it give?
Its Potency is “inactive”.

How did the Potency turn out when CC(C)(C)c1ccc(OCC2CO2)cc1 (stereo not given) was run?
The Potency was “inactive”.

Which Potency does the source give for Nc1ccc(C(=O)Nc2ccccc2N)cc1 here?
Its Potency is “inactive”.

How did the Potency turn out when CC(C)CC=O was run?
The Potency was “inactive”.

How did the Potency turn out when CCCCCC/C=C/C=O was run?
Its Potency is “inactive”.

With CCN(CC)CCc1nc(-c2ccccc2)no1 as the compound, how does the Potency read?
Its Potency is “inactive”.

With COc1ccc(OC)c(OC)c1 as the compound, how does the Potency read?
The Potency was “inactive”.

Cl/C(=C\n1cncn1)c1ccc(Cl)cc1Cl was tested. Which Potency did it give?
The Potency was “inactive”.

For CC(=O)Nc1ccc(/C=N/NC(N)=S)cc1, which Potency is on record?
Its Potency is “inactive”.

With CNS(=O)(=O)Cc1ccc2[nH]cc(CCN(C)C)c2c1 as the compound, how does the Potency read?
The Potency was “inactive”.

With CC(=O)/C(C)=C/C1C(C)=CCCC1(C)C (stereo not given) as the compound, how does the Potency read?
The Potency was “inactive”.

How did the Potency turn out when Cc1cc(NC(=O)C(=O)O)cc(C)c1Oc1ccc(O)c2c1CCC2 was run?
Its Potency is “inactive”.

How did the Potency turn out when CCCC[C@H]1CN(CC2CCOCC2)C(=O)OC12CCN(C1(C)CCN(C(=O)c3c(C)ncnc3C)CC1)CC2 was run?
Its Potency is 12.2 µM (active).

With O=C=NC1CCC(CC2CCC(N=C=O)CC2)CC1 (stereo not given) as the compound, how does the Potency read?
Its Potency is “inactive”.

Which Potency does the source give for CN1CCC(=C2c3ccccc3CCc3sccc32)CC1 here?
The Potency was 16.9 µM (active).
